Platelet DG rel: modulates dense granule release in human platelets; inhibition, %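 (compounds screened at 7.5 µM in platelet-rich plasma)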; hit rate 0.22% among 300,000; AID 1663; human platelet-rich plasma, SFLLRN dense granule ATP release, luminescence;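 active means mean replicate score, as percent of positive control, at or above 50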
WT yeast gro inh: growth inhibition of WT yeast, mitochondrial fusion screen; hit rate 2.1% among 190,000; AID 1362; inhibition, % at 10 µM; mitochondrial fusion phenotypic screen, WT strain; in the data active means inhibition above about 58%; tested in S. cerevisiae
TPT1 inhibitor: inhibitors of Candida albicans tRNA 2'-phosphotransferase TPT1; recombinant caTPT1, FP RNA substrate dephosphorylation; inhibition, % at 5 µM; hit rate 0.81% among 300,000; AID 1962;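 active means inhibition above the mean of all tested compounds plus 3 SD, set per screening campaign, cut at about 24% in these data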;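 further: plate controls were DMSO alone for no effect and ferristatin control at 100 nM for full effect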
PHOSPHO1 inh: blocks human PHOSPHO1 phosphatase activity; Q8TCT1; recombinant PHOSPHO1, absorbance phosphatase assay; inhibition, % at 13.3 µM; hit rate 1.1% among 290,000; AID 1565; in the data active means inhibition above about 60%
Rtt109 HAT inh: inhibitors of Candida albicans Rtt109/Vps75 histone acetyltransferase; Q5AAJ8; purified Rtt109/Vps75, ThioGlo CoA-SH fluorescence, 4 h; inhibition, % at 34.9 µM; hit rate 0.16% among 330,000;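 active means inhibition of at least 50% in every replicate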
Target sequence (Q5AAJ8 whole entry, looked up): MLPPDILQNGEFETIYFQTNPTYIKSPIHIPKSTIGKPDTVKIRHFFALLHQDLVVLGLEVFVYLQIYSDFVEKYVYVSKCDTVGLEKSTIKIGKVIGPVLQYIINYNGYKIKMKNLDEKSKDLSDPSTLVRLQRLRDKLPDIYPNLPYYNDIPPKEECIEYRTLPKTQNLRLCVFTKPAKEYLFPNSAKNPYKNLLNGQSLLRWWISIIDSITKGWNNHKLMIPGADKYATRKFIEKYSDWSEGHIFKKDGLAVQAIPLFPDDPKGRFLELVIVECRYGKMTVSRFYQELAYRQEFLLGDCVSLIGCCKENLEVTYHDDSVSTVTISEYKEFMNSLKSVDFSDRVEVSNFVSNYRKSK
SKKanGAS inh: inhibitors of SKKanGAS S. pyogenes growth in kanamycin (SK-promoter or general growth effect) | BacTiter-Glo, 6 h | inhibition, % at 7.5 µM | hit rate 1.3% among 300,000;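 active means mean replicate score, as percent of positive control median, at least 50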;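 further: strain carries kanamycin resistance gene driven by streptokinase promoter and grows in 40 µg/ml kanamycin; loss of luminescence reflects streptokinase promoter inhibition or plain growth inhibition; 0% = median of DMSO wells and 100% = positive control at its reference dose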
caTPT1 confirm: confirmation of Candida albicans TPT1 inhibitors | AID 2149 | recombinant caTPT1, fluorescence polarization, RNase T1 coupled | shares compounds with TPT1 inhibitor | inhibition, % at 5 µM | hit rate 74% among 2,400;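 active means inhibition above the primary screen limit, the mean inhibition of all tested compounds plus 3 SD, cut at about 25% in these data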
RNase T1 inh: RNase T1 inhibition in TPT1 counter-screen; hit rate 83% among 2,400; shares compounds with TPT1 inhibitor; RNase T1 cleavage, fluorescence polarization, 1536-well; inhibition, % at 5 µM;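 active means inhibition above the solvent-only control well mean plus 3 SD, limit set per screening run, cut at about 23% in these data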;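 further: plate controls were DMSO wells with enzyme for no effect and wells without RNase T1 for full effect; inhibitors block cleavage so intact labeled substrate keeps polarization high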
Target sequence (P00651 whole entry, looked up): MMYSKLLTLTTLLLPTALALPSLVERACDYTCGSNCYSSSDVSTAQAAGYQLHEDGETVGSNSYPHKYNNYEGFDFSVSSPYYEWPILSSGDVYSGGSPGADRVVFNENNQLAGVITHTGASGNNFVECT
* = called active by the depositor. In the library only some 3.9% were active in any assay of this set; here they are far more common.

COc1cc2c(cc1OC)-c1cc(NC3CCCC3)nc(=O)n1CC2 was read as Platelet DG rel 26, WT yeast gro inh 5, TPT1 inhibitor 1, PHOSPHO1 inh 21, Rtt109 HAT inh -2 and SKKanGAS inh 8.
Cc1[nH]c2ccccc2c1/C=C/C(=O)c1ccncc1 was read as Platelet DG rel -1, TPT1 inhibitor 76*, PHOSPHO1 inh 32, Rtt109 HAT inh -3, SKKanGAS inh -6, caTPT1 confirm 77* and RNase T1 inh 87*.
`CC(=O)Nc1ccc(N=Cc2c(O)ccc3ccccc23)cc1` gave Platelet DG rel -4, TPT1 inhibitor 46*, PHOSPHO1 inh 34, Rtt109 HAT inh 0, SKKanGAS inh 14, caTPT1 confirm 46* and RNase T1 inh 79*.
Screening COc1ccc(OC)c(C(=O)COC(=O)c2[nH]c(C)c(C(C)=O)c2C)c1 returned Rtt109 HAT inh -21.
`CCOC(=O)c1c(-c2ccc(F)cc2)csc1NC(=O)C1CCCO1` (centres undefined) gave Platelet DG rel -5, WT yeast gro inh 40, TPT1 inhibitor -2, PHOSPHO1 inh -74, Rtt109 HAT inh -3 and SKKanGAS inh -9.
For Cc1cc(S(=O)(=O)Nc2nc(CN3CCOCC3)nc3sc4c(c23)CCC4)ccc1F the results were Rtt109 HAT inh 5.
`CCOC(=O)/C(C#N)=C1/C=C(C)NC(c2ccccc2O)=N1` gave Platelet DG rel 1, WT yeast gro inh -12, TPT1 inhibitor 3, PHOSPHO1 inh -3, Rtt109 HAT inh 6 and SKKanGAS inh 10.
`O=C1/C(=C\c2ccc(O)cc2)SC(=S)N1Cc1ccccc1` gave Platelet DG rel -5, TPT1 inhibitor 75*, PHOSPHO1 inh 40, Rtt109 HAT inh -5, SKKanGAS inh 8, caTPT1 confirm 83* and RNase T1 inh 84*.
For COc1ccc(NS(=O)(=O)c2ccc(N3CCCCC3)c(N)c2)cc1 the results were Rtt109 HAT inh -2.
Screening CC(/C=C1\SC(=S)N(CC(=O)O)C1=O)=C\c1ccccc1 returned Platelet DG rel 0, TPT1 inhibitor -2, PHOSPHO1 inh 36, Rtt109 HAT inh 16 and SKKanGAS inh 4.
CCn1c(O)c(/C=N/N=C/c2ccccc2)c2ccc(C3=NNC(=O)CC3)cc21 was read as Platelet DG rel 4, WT yeast gro inh 42, TPT1 inhibitor 61*, PHOSPHO1 inh 42, Rtt109 HAT inh -3, SKKanGAS inh 52*, caTPT1 confirm 72* and RNase T1 inh 84*.
`O=C(CSc1n[nH]c(-c2ccccc2)n1)Nc1ccc(N2CCOCC2)cc1` gave Platelet DG rel -4, WT yeast gro inh 0, TPT1 inhibitor 3, PHOSPHO1 inh 51 and SKKanGAS inh 5.
For CCN(CC(=O)Nc1c(F)cccc1F)C(=O)c1ccc2ncsc2c1 the results were Platelet DG rel 0, TPT1 inhibitor -4, Rtt109 HAT inh -1 and SKKanGAS inh -2.
ClCc1nc2ccccc2n1Cc1ccccc1 was read as Platelet DG rel -3, TPT1 inhibitor -8, Rtt109 HAT inh -5 and SKKanGAS inh 22.
Screening Cc1ccc2nc(SCC(=O)Nc3ccc4sc(C)nc4c3)c(C#N)cc2c1 returned Platelet DG rel 9, WT yeast gro inh 21, TPT1 inhibitor 25*, PHOSPHO1 inh 4, Rtt109 HAT inh -2, SKKanGAS inh -6, caTPT1 confirm 6 and RNase T1 inh 10.
Screening O=C1CSC(=S)N1/N=C/c1cc(Br)c(O)c(Br)c1 returned Platelet DG rel 2, TPT1 inhibitor 82*, PHOSPHO1 inh 48, Rtt109 HAT inh 11, SKKanGAS inh 10, caTPT1 confirm 75* and RNase T1 inh 84*.
Screening Cc1ccc(S(=O)(=O)NCCn2nc(C)cc2C)cc1 returned Platelet DG rel 2, TPT1 inhibitor 3, PHOSPHO1 inh 26, Rtt109 HAT inh -3 and SKKanGAS inh -1.
N#CC1(C#N)C2=C(CCCC2)NC(c2ccccc2)C1(C#N)C#N (centres undefined) was read as Platelet DG rel 1, WT yeast gro inh 13, TPT1 inhibitor 30*, PHOSPHO1 inh 11, SKKanGAS inh 15, caTPT1 confirm 25* and RNase T1 inh 34*.
Cc1cc(NC(=O)/C(C#N)=C/c2ccc(-c3ccc(SC(F)F)cc3)o2)n(-c2ccccc2)n1 was read as Platelet DG rel 0, WT yeast gro inh -8, TPT1 inhibitor 57*, PHOSPHO1 inh -6, Rtt109 HAT inh -20, SKKanGAS inh 0, caTPT1 confirm 57* and RNase T1 inh 66*.
Screening CCCC1=[N+](CC(=O)c2ccc(Br)cc2)CCn2cccc21 returned Platelet DG rel 6, TPT1 inhibitor 118*, PHOSPHO1 inh -33, Rtt109 HAT inh 9, SKKanGAS inh 2, caTPT1 confirm 9 and RNase T1 inh 18.
CSCCC(NC(=O)c1ccccc1)C(=O)NCCCn1nc(C)cc1C (centres undefined) was read as Rtt109 HAT inh -22.
CCCCOc1ccc(/C=N/NC(=S)Nc2cccc(C)c2C)cc1 was read as Platelet DG rel 0, WT yeast gro inh 14, TPT1 inhibitor -4, PHOSPHO1 inh 3, Rtt109 HAT inh 4 and SKKanGAS inh 7.
`COc1ccc(C(=O)c2c(N)sc3c2CCN(C(=O)OC(C)(C)C)C3)cc1` gave Platelet DG rel 21, TPT1 inhibitor 30*, PHOSPHO1 inh 0, SKKanGAS inh 10, caTPT1 confirm 13 and RNase T1 inh 22*.
Screening CN(Cc1ccco1)S(=O)(=O)c1nnc(NC(=O)c2ccccc2Cl)s1 returned Platelet DG rel 13, TPT1 inhibitor 0, PHOSPHO1 inh 41, Rtt109 HAT inh -11 and SKKanGAS inh 38.
Screening CN(C)S(=O)(=O)c1ccc(Cl)c(C(=O)OCC(=O)NC(=O)c2cccn2C)c1 returned Platelet DG rel -7, WT yeast gro inh -22, TPT1 inhibitor 125*, PHOSPHO1 inh -5, Rtt109 HAT inh -3, SKKanGAS inh -13, caTPT1 confirm 10 and RNase T1 inh 12.
CN(C)c1ccc2c(c1)OC(N)=C(C#N)C2c1cccc(F)c1 (centres undefined) was read as Platelet DG rel 3, WT yeast gro inh 7, TPT1 inhibitor 78*, PHOSPHO1 inh -41, Rtt109 HAT inh 6, SKKanGAS inh -4, caTPT1 confirm 62* and RNase T1 inh 70*.
`COCC1CCCCN1C(=O)c1ccc(OC2CCN(CCc3ccccc3)CC2)cc1` (centres undefined) gave Platelet DG rel -3, TPT1 inhibitor -1, PHOSPHO1 inh 8, Rtt109 HAT inh -1 and SKKanGAS inh -1.

Bioassay records deposited in PubChem BioAssay by several laboratories.
